Screening data: PubChem BioAssay, Broad Institute
p53 PUMA act – restores mutant p53 pathway signaling in SW480 cells; SW480 PUMA-promoter luciferase, p53 mutant reactivation; activation, % at 9.98 µM; 28,000 tested, 1.5% active; AID 624151; in the data active means activation above about 52%
STK33 inh – human STK33 kinase inhibition. Q9BYT3. ADP-Glo luminescence, MBP substrate. inhibition, % at 12.5 µM. 27,000 tested, 0.44% active; in the data active means inhibition above about 20%
Target sequence (Q9BYT3 whole entry, looked up): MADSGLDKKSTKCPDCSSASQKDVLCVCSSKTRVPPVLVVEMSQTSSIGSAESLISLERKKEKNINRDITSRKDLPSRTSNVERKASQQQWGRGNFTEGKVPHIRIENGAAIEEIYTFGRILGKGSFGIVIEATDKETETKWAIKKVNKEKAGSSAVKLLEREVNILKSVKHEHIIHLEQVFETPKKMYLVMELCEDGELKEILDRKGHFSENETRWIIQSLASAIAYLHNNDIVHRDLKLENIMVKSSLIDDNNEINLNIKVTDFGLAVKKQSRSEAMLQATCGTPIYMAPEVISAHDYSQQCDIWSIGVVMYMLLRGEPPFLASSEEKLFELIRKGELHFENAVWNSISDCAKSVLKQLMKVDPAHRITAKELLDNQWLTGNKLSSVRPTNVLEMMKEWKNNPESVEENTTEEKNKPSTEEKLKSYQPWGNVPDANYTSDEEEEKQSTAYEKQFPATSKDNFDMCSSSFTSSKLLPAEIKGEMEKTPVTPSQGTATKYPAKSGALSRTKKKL
ID4 SMM – binds human ID4 protein on microarray; calls only; P47928; 31,000 tested, 1.2% active; small molecule microarray, Flag-ID4 binding, fluorescence F/B; call rule not given here;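 further: a binder raises fluorescence above local background on the spot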
* marks the source's active call; other numbers are inactive results; i = inactive; nt = not tested or not shown; + = active, no number. Rows were chosen to be rich in hits. Some 2% of all compounds tested hit in one or more screens of this group.

SMILES	p53 PUMA act	STK33 inh	ID4 SMM
COc1ccc(NC(=O)CSc2ncccn2)cc1Cl	9.7	2.7	i
CNC[C@@H]1Oc2ncc(-c3ccc(OC)cc3)cc2C(=O)N([C@H](C)CO)C[C@H]1C	23.3	nt	+
CC(=O)Nc1ccc(NC(=O)CCCN2C(=O)c3ccccc3C2=O)cc1	3.5	-2.1	i
COc1ccc(S(=O)(=O)NCCO)cc1-c1nnc2c3ccccc3c(C)nn12	-7.9	4.9	i
COC(=O)c1c(NC(=S)NCc2ccccn2)sc2c1CCC2	68.2*	3.6	i
CCN(CC)CCCCC1CCN(CC(=O)N2c3ccccc3C(=O)Nc3cccnc32)CC1	3.1	nt	+
CN(C)c1ccc(/C=C2/C(=O)Nc3ccccc32)cc1	-11.5	33.7*	nt
N#Cc1ccc(NC(=O)c2ccc(Br)o2)cc1	63.9*	nt	i
C=CCNC(=O)[C@@H]1[C@H]2C(=O)O[C@H](c3ccccc3)[C@H](c3ccccc3)N2[C@H](c2ccc(OCCO)cc2)[C@@]12C(=O)Nc1ccc(C#CCNC(N)=O)cc12	nt	20.3*	i
O=C(CSc1nnc(-c2ccccc2F)n1-c1ccc(Cl)cc1)Nc1ccc(F)cc1F	-7.7	-0.4	i
C[C@@H]1CCCCO[C@@H](CN(C)Cc2ccncc2)[C@H](C)CN([C@@H](C)CO)C(=O)c2cc(NC(=O)Nc3ccccc3)ccc2O1	-7.7	nt	i
O=C(CC1(O)C(=O)Nc2ccc([N+](=O)[O-])cc21)c1ccccc1 (stereo unspecified)	-9.0	-1.2	i
COc1cc2c(cc1OC)CN(C(=O)CSc1n[nH]c(N)n1)CC2	-2.0	-4.7	+
NS(=O)(=O)C#Cc1ccccc1	-31.3	nt	i
C[C@@H]1CN([C@@H](C)CO)C(=O)c2cc(-c3cccnc3)cnc2O[C@H]1CN(C)C	nt	nt	+
C[C@@H]1CN([C@@H](C)CO)C(=O)Cc2cc(NC(=O)CCCN(C)C)ccc2O[C@H]1CN(C)C(=O)Nc1ccc(F)cc1	5.2	nt	+
Cc1cccc(NC(=O)c2cc(NC(=O)CCC(=O)O)ccc2N2CCOCC2)c1	-12.3	0.8	+
Cc1nn2c(-c3cccc(NC(=O)CSc4nc5ccccc5o4)c3)nnc2c2ccccc12	73.5*	3.8	i
CS(=O)(=O)N(CC(=O)NC1CC1)c1ccccc1	8.9	2.7	i
CS(=O)(=O)N(CC(=O)Nc1ccc2ccccc2c1)c1cccc2ccccc12	-6.6	0.9	i
CC(Oc1ccc(Cl)cc1Cl)/C(N)=N/O (stereo unspecified)	12.2	nt	i
Cc1ccc2c(c1)c1nnc(SCCN3CCCCC3)nc1n2C	-2.1	3.0	i
O=C(CCN1C(=O)c2ccccc2C1=O)Nc1cccc(O)c1	18.6	0.5	i
CCn1c(SCC(=O)Nc2cccc(C)c2C)nnc1-c1ccc(Cl)c(Cl)c1	-3.0	-1.6	i
Cn1c(SCC(=O)Nc2ccccc2)nnc1-c1ccccc1F	6.5	0.7	i
SMILES	p53 PUMA act	STK33 inh	ID4 SMM
COc1ccc(OC)c(NC(=O)c2ccc(Cl)c(S(=O)(=O)Nc3ccc(C)cc3)c2)c1	-2.5	-0.9	i
Cc1cccc(OCCCn2c(CO)nc3ccccc32)c1	24.9	1.6	i
CN1C(=O)[C@@H]2[C@@H](CC(COc3ccccc3)=C3[C@@H](CCc4ccccc4)OB(O)C[C@@H]32)C1=O	nt	nt	i
COc1ccc(OC)c(C(=O)CCC(=O)Nc2ccc(Cl)cc2)c1	2.9	-4.1	i
CNC[C@H]1Oc2ccc(NS(=O)(=O)c3cccs3)cc2CC(=O)N([C@H](C)CO)C[C@H]1C	-3.6	-0.7	i
COc1ccccc1NC(=O)CSc1nnc(-c2ccc(Cl)cc2)o1	89.1*	6.4	i
COc1cc(O)c(C(=O)/C=C/c2ccc(O)c(OC)c2)c(OC)c1	nt	51.0*	nt
O=c1c2c3c(sc2nc2c4ccccc4c(NCCOCCO)nn12)CCCC3	-5.5	-6.7	i
CNC[C@@H]1Oc2ncc(-c3ccccc3)cc2C(=O)N([C@H](C)CO)C[C@@H]1C	5.3	-5.5	i
COc1ccc([Si](C)(C)[C@@H]2[C@@H](CCn3cc(CCO)nn3)O[C@]3(C(=O)N(Cc4ccc(N5CCOC5=O)cc4)c4ccccc43)[C@H]2C)cc1	nt	23.6*	i
O=C(NC(Cc1ccc(O)cc1)C(=O)O)c1ccccc1 (stereo unspecified)	43.5	0.3	+
C/C=C(/C)C(=O)O[C@H]1[C@H](OC(=O)/C(C)=C\C)[C@]2(CO)[C@H](O)C[C@]3(C)C(=CCC4[C@@]5(C)CC[C@H](OC6OC(C(=O)O)C(O)C(OC7OC(C)C(O)C(OC8OC(CO)C(O)C(O)C8O)C7O)C6O)C(C)(C)C5CC[C@]43C)[C@@H]2CC1(C)C (stereo partly specified)	nt	-2.8	nt
N#Cc1cc[n+](CC(=O)c2ccc(NC(=O)c3ccccc3)cc2)cc1	nt	11.7	nt
COC(=O)c1ccccc1NC(=O)c1ccc(COc2ccccc2)o1	102.6*	4.3	i
C[C@H]1CN([C@@H](C)CO)C(=O)CCCn2nncc2CO[C@@H]1CN(C)C(=O)Nc1ccccc1F	13.3	-4.1	i
CC1(C)CC(n2c(SCC(=O)c3ccc(Cl)cc3)nc3ccccc3c2=O)CCO1 (stereo unspecified)	3.3	0.3	i
C[C@@H]1CN([C@@H](C)CO)C(=O)c2cc(-c3cccnc3)cnc2O[C@@H]1CN(C)C	nt	nt	i
O=C1Nc2ccccc2/C1=C\c1c(Cl)[nH]c2ccccc12	-66.1	29.1*	i
O=c1[nH]c(=S)c2c(n1N1CCOCC1)CCC2	1.2	nt	+
CNC[C@H]1Oc2c(NC(=O)c3cnccn3)cccc2C(=O)N([C@H](C)CO)C[C@H]1C	8.4	nt	i
Cc1ccc(OCC(=O)Oc2cccc(NC3=NS(=O)(=O)c4ccccc43)c2)cc1	5.2	5.3	i
COc1ccc(NC(=O)c2ccc(OC(=O)CCN3C(=O)c4ccccc4C3=O)cc2)cc1	43.7	-3.8	i
CNC[C@@H]1Oc2ccc(NS(C)(=O)=O)cc2CC(=O)N([C@@H](C)CO)C[C@@H]1C	-3.6	-1.1	+
NS(=O)(=O)c1ccc(N=Cc2c(O)[nH]c3ccccc23)cc1	2.2	93.7*	nt
CCOC(=O)C1=C(C)NC(=S)NC1c1cc(I)c(OCC#N)c(OC)c1 (stereo unspecified)	-8.5	0.1	i
SMILES	p53 PUMA act	STK33 inh	ID4 SMM
O=S(=O)(N[C@@H]1CCCN(Cc2ccc(OCCO)cc2)C1)c1cccc(F)c1	nt	-2.9	+
Nc1nc(SCC(=O)N2CCc3ccccc32)n[nH]1	20.3	-0.1	i
O=S(=O)(N[C@@H]1CCCN(Cc2ccc(OCCO)cc2)C1)c1ccccc1	nt	-1.0	i
CCN(CC(=O)Nc1cccc(SC)c1)S(=O)(=O)c1ccc2ccccc2c1	3.4	-0.8	i
CC(NS(=O)(=O)c1ccc(Cl)cc1)C(=O)Nc1c(F)cccc1F (stereo unspecified)	-2.1	-0.3	i
Cc1ccc(C)c(OCCCCSc2ncccn2)c1Cl	38.9	-2.9	i
Clc1snnc1CN1CCOCC1	9.1	nt	i
O=C(NCc1ccco1)C1OCCc2ccccc21 (stereo unspecified)	5.8	0.1	i
Cc1ccccc1-c1nnc(SCC(=O)Nc2ccc(Oc3ccccc3)cc2)n1C	3.6	5.3	i
C/C=C1\[C@H](O[C@@H]2O[C@H](CO)[C@@H](O)[C@H](O)[C@H]2O)OC=C(C(=O)O)[C@H]1CC(=O)OCCc1ccc(O)cc1	-12.9	-2.0	nt
C[C@H](CO)N1C[C@H](C)[C@H](CN(C)CC2CCCCC2)OCc2cn(nn2)CCCC1=O	nt	-3.1	i
COc1ccc(C#Cc2ccc3c(c2)[C@]2(C(=O)N3)[C@H](C(=O)N3CCCCCCC3)[C@H]3C(=O)O[C@H](c4ccccc4)[C@H](c4ccccc4)N3[C@@H]2c2ccccc2OCCO)cc1	nt	29.8*	nt
CNC[C@H]1Oc2ccc(NC(=O)Cc3cn(C)c4ccccc34)cc2CC(=O)N([C@@H](C)CO)C[C@H]1C	-9.3	nt	+
COc1ccc(CCNC(=O)C2OCCc3ccccc32)cc1OC (stereo unspecified)	-4.7	-0.7	+
